This passage reports binding signal results from paper PMC3218832.

Holding throughout (assay): protein binding microarray; high values mean tight binding
Details in all cases: dsDNA, one strand shown

Assay [1] has as its target RELARELA (p65 homodimer) (Homo sapiens, UniProt Q04206 1-307).
In assay [2] the target is p50p50 homodimer (Homo sapiens, UniProt P19838 7-356).
Assay [3] addresses T1, p52p52 homodimer (Homo sapiens, UniProt Q00653 4-332).
T1 sequence: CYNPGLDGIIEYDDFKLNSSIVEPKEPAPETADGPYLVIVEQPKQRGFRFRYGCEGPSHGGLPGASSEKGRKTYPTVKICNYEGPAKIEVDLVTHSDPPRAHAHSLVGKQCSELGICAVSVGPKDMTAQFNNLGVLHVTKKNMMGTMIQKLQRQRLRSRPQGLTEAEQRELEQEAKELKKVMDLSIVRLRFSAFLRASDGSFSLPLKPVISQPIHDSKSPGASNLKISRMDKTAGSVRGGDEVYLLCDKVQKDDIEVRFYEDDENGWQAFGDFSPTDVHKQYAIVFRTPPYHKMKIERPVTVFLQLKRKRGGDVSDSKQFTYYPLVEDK

Assay [4] concerns the target RELA (p65) subunit of heterodimer;p50 subunit (Homo sapiens;Homo sapiens, UniProt Q04206;P19838 1-307;7-356).
The target of assay [5] is RELA (p65) subunit of heterodimer;p52 subunit (Homo sapiens;Homo sapiens, UniProt Q04206;Q00653 1-307;4-332).
Assay [6] has as its target RELB subunit;p50 subunit (Homo sapiens;Homo sapiens, UniProt Q01201;P19838 120-401;7-356).
The target in assay [7] is T2, RELB subunit;p52 subunit (Homo sapiens;Homo sapiens, UniProt Q01201;Q00653 120-401;4-332).
T2 sequence 1: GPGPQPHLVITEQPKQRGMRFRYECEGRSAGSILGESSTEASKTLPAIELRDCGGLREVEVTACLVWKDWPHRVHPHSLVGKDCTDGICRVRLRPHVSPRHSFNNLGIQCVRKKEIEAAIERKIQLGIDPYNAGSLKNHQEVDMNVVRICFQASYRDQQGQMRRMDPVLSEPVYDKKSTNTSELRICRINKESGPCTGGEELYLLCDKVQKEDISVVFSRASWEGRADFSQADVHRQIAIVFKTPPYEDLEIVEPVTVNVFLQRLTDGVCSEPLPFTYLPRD
T2 sequence 2: T1 sequence

Assay [8] addresses C-Rel subunit;p50 subunit (Homo sapiens;Homo sapiens, UniProt Q04864;P19838 1-285;7-356).
The target of assay [9] is T3, C-Rel subunit;p52 subunit (Homo sapiens;Homo sapiens, UniProt Q04864;Q00653 1-285;4-332).
T3 sequence 1: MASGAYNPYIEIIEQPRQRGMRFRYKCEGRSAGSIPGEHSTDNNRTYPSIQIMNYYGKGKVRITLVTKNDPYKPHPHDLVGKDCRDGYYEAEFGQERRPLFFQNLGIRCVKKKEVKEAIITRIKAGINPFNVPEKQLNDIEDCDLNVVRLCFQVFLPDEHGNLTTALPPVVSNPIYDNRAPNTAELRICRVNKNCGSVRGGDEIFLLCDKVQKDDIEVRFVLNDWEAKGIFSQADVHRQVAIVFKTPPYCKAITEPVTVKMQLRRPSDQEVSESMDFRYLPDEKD
T3 sequence 2: T1 sequence

p50p50 homodimer, sequence (P19838 7-356): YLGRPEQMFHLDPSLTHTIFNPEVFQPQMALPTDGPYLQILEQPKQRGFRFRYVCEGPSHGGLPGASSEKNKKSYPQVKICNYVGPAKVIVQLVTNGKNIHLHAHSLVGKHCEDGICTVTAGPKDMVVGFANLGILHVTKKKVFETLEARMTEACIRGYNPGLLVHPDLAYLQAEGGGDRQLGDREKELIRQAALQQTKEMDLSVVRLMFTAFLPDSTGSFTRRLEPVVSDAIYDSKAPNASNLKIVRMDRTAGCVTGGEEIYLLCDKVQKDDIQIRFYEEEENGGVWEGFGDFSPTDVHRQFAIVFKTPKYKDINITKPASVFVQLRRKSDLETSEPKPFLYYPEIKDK
RELARELA (p65 homodimer), sequence (Q04206 1-307): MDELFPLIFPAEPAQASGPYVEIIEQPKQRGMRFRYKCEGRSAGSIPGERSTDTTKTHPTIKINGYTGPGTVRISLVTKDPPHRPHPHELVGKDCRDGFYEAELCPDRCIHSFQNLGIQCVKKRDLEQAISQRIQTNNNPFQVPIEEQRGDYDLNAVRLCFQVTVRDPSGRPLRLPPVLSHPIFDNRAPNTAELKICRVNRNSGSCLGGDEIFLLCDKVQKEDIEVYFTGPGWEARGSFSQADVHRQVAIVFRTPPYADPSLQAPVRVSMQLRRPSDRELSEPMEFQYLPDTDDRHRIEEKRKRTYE
RELA (p65) subunit of heterodimer;p50 subunit, sequence (Q04206 1-307, chain 1 of 2): as the sequence (Q04206 1-307) above
RELA (p65) subunit of heterodimer;p50 subunit, sequence (P19838 7-356, chain 2 of 2): as the sequence (P19838 7-356) above

For AAGGATACCCC, the binding signal was 0.0433 z-score in [1]; 0.446 z-score in assay [2]; 0.189 z-score in [3]; 0.436 z-score in [4]; 0.502 z-score in [5]; 0.457 z-score in [6]. Further, the binding signal in [7] was 0.95 z-score; in [8], 0.507 z-score; in assay [9], 0.247 z-score.
For the sequence GAGAACTCCCC, the binding signal in assay [1] came out at 0.725 z-score; in assay [2] it was 1.15 z-score; in assay [3], 1.06 z-score; in assay [4], 1.34 z-score; in assay [5], 1.05 z-score; in assay [6], 1.1 z-score. Moreover, the binding signal in assay [7] was 0.794 z-score; in assay [8] it was 0.916 z-score; in assay [9], 0.92 z-score.
As for GAGTTCTTCCT, the binding signal in assay [1] is -0.0672 z-score; in assay [2] it was -1.52 z-score; in assay [3], -0.678 z-score; in [4] it was -0.535 z-score; in [5], -0.734 z-score; in [6], -0.845 z-score. Further, the binding signal in [7] is -0.72 z-score; in assay [8] it was -0.764 z-score; in [9] it was -0.548 z-score.
For the sequence AGAAGTCTCCT, the binding signal in assay [1] was -0.456 z-score; in [2], -1.85 z-score; in assay [3] it was -0.738 z-score; in assay [4], -0.94 z-score; in assay [5], -0.879 z-score; in [6] it was -0.942 z-score. Further, the binding signal was -0.985 z-score in assay [7], -1.36 z-score in [8] and -0.926 z-score in assay [9].
On to AGAATTTCCCC, for which the binding signal in assay [1] was found to be 3.09 z-score; in [2] it was 1.24 z-score; in assay [3], 2.64 z-score; in [4] it was 2.2 z-score; in [5] it was 2.3 z-score; in assay [6], 2.59 z-score. The binding signal is 2.28 z-score in assay [7], 1.85 z-score in assay [8] and 2.29 z-score in assay [9].
For AGGAGCCCCCT, the binding signal was -0.528 z-score in [1]; 1.32 z-score in [2]; 0.61 z-score in assay [3]; 1.07 z-score in [4]; 0.992 z-score in assay [5]; 1.2 z-score in assay [6]. For the same sequence, the binding signal in assay [7] worked out at 1.26 z-score; in assay [8], 1.02 z-score; in [9], 0.757 z-score.
As for AAGGGCACCCC, the binding signal in assay [1] is -0.322 z-score; in assay [2], -0.576 z-score; in assay [3] it was -0.342 z-score; in [4], -0.454 z-score; in assay [5] it was -0.414 z-score; in assay [6], -0.379 z-score. In addition, the binding signal is -0.217 z-score in assay [7], -0.33 z-score in assay [8] and -0.364 z-score in assay [9].
For AAGAGATCCCT, the binding signal in [1] is -0.452 z-score; in assay [2] it was -0.0204 z-score; in assay [3] it was -0.142 z-score; in assay [4], -0.376 z-score; in assay [5], -0.411 z-score; in assay [6], 0.117 z-score. For the same sequence, the binding signal in [7] is -0.279 z-score; in assay [8], -0.41 z-score; in assay [9], -0.484 z-score.
Take GAAGTTGTCCT: the binding signal is -0.136 z-score in [1]; -1.05 z-score in [2]; -0.601 z-score in [3]; -0.859 z-score in assay [4]; -0.716 z-score in [5]; -0.826 z-score in assay [6]. The binding signal in assay [7] was -0.62 z-score; in [8], -0.931 z-score; in assay [9], -0.642 z-score.
As for CAATACATCCC, the binding signal is -0.0719 z-score in [1]; -0.836 z-score in [2]; -0.518 z-score in assay [3]; -0.774 z-score in [4]; -0.7 z-score in [5]; -0.646 z-score in [6]. The binding signal was -0.575 z-score in assay [7], -0.971 z-score in [8] and -0.69 z-score in assay [9].
As for CGGATGGTCCC, the binding signal in assay [1] was 0.128 z-score; in assay [2] it was -0.139 z-score; in [3], -0.00887 z-score; in [4] it was 0.132 z-score; in [5], 0.027 z-score; in [6] it was -0.0363 z-score. Also, the binding signal in assay [7] is -0.117 z-score; in assay [8], 0.0204 z-score; in assay [9] it was 0.154 z-score.
As for AAGGTCACCCT, the binding signal in assay [1] is -0.86 z-score; in [2], -1.49 z-score; in [3], -0.495 z-score; in assay [4] it was -0.903 z-score; in assay [5], -0.928 z-score; in assay [6], -0.645 z-score. Also, the binding signal in assay [7] is -0.697 z-score; in assay [8] it was -1.21 z-score; in [9], -0.77 z-score.
With GAAAACATCCC, the binding signal in assay [1] was 0.244 z-score; in assay [2], -0.173 z-score; in [3], -0.106 z-score; in assay [4] it was -0.0842 z-score; in [5], -0.0683 z-score; in assay [6], -0.24 z-score. For the same sequence, the figures for the binding signal in assay [7], in assay [8] and in assay [9] were -0.321 z-score, -0.174 z-score and -0.211 z-score, respectively.
As to AGGGTGGTCCC, the binding signal in [1] is -0.0899 z-score; in assay [2], 0.541 z-score; in [3], 0.435 z-score; in assay [4], 0.249 z-score; in assay [5], 0.357 z-score; in assay [6] it was 0.251 z-score. Further, the binding signal in [7] amounted to 0.266 z-score; in [8], 0.364 z-score; in [9], 0.427 z-score.
AGATTGGTCCT: the binding signal was -0.38 z-score in [1]; -1.15 z-score in [2]; -0.549 z-score in [3]; -1.18 z-score in assay [4]; -0.788 z-score in assay [5]; -0.729 z-score in assay [6]. In addition, the binding signal in [7] is -0.656 z-score; in assay [8] it was -1.35 z-score; in [9] it was -0.852 z-score.
